# Rab9 promoter act = qHTS Assay for Rab9 Promoter Activators; Huh7 Rab9 promoter-luciferase reporter, luminescence, 24 h; Potency, µM (doses to about 9.22 µM), inactives show top-dose activation, negative = inhibition, most hits filed as activators; hit rate 2.8% among 320,000; note: % of control where 0% means no effect; nearly all actives have a fitted effect of over 60% in size
#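 Luminescence from Amplite-detected luciferase (10 minutes, ambient) reports Rab9 promoter activation. Before that, stable Rab9-luciferase Huh7 cells (1500/well, reduced-serum OP-MEM I plus 10% FBS) were exposed to compound for 24 hours at 37C.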
# NPC1 promoter act = qHTS Assay for NPC1 Promoter Activators. hit rate 2.4% among 320,000. Huh7 NPC1 promoter luciferase reporter, 24 h. Potency, µM (doses to about 9.22 µM), for the others: at the top dose activation, actives largely listed as activators; note: % of control where 0% means no effect; nearly all actives have a fitted effect of over 60% in size
#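 Compounds in DMSO were transferred onto Huh7 NPC1-luciferase reporter cells pre-incubated 2 h; after 24 h at 37 °C, Amplite reagent was dispensed and luminescence recorded 10 min later.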
# FLuc modulator = qHTS profiling assay for firefly luciferase inhibitor/activator using purifed enzyme and Km concentrations of substrates (counterscreen for miR-21 project); Potency, µM (highest dose often 57.5 µM), for the others: top-dose activity change, negative = inhibition, hits mostly inhibitors; Luciferin 4-monooxygenase (Photinus pyralis), P08659; purified FLuc, Km substrates, luminescence inhibition; AID 588342, 2011; hit rate 6.9% among 360,000;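 note: plate controls were vehicle for no effect and reference inhibitor for full effect; nearly all actives have a fitted effect of over 55% in size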
# Target sequence (P08659 whole entry, looked up): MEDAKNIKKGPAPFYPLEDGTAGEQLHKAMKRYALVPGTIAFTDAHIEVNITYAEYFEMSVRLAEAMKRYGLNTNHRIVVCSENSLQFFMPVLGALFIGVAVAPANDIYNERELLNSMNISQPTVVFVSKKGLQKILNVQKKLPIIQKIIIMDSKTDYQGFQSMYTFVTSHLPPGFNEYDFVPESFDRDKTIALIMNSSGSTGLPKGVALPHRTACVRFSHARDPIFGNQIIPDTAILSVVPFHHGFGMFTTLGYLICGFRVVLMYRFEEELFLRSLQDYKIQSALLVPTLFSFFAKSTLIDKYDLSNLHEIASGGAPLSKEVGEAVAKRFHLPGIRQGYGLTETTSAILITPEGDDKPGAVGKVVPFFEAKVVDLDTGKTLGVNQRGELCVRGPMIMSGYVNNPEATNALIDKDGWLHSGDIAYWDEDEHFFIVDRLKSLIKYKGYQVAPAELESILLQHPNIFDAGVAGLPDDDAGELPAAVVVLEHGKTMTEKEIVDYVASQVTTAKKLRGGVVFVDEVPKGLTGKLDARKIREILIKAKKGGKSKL
#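 Biochemical qHTS of compounds, final roughly 60 µM downward over six points, against 10 nM purified firefly luciferase using Km concentrations of substrates (10 uM D-luciferin, 10 uM ATP) in Tris acetate pH 7.5 buffer; luminescence output.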
# SMN2 splice up = qHTS Assay for Enhancers of SMN2 Splice Variant Expression. HEK293 SMN2-luciferase splicing reporter, luminescence, 30-36 h. Potency, µM (series often up to 46.1 µM), for inactives: at the highest dose activity change, positive = activation, most hits filed as activators. hit rate 2.8% among 210,000. AID 1458, 2008; note: % of control where 0% means no effect; nearly all actives have a fitted effect of over 55% in size
#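 HEK293 cells carry an SMN2 […]–luciferase reporter in which exon 7 inclusion puts luciferase in frame. Cells were plated 10-12 h before compound addition, then incubated 30-36 h at 37C. ONE-Glo luminescence was read; sodium butyrate at 4.5 mM final served as control.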
# ELG1 genotoxic = qHTS screen for small molecules that induce genotoxicity in human embryonic kidney (HEK293T) cells expressing luciferase-tagged ELG1; HEK293T ELG1-luciferase reporter, luminescence, 16 h; Potency, µM (highest dose often 46 µM), inactives show top-dose activity change, positive = activation, actives largely listed as activators; hit rate 1.3% among 330,000; note: % of control where 0% means no effect; nearly all actives have a fitted effect of over 60% in size
#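 Quantitative HTS format in 1536-well plates. HEK293T ELG1-luciferase reporter cells receive test compound and are incubated 16 hr at 37 °C, 5% CO2; ONE-Glo added, 30 min room temperature, then luminescence read.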
# KinaseGlo FLuc = Counterscreen for Luciferase (Kinase-Glo TM) Inhibition. Luciferin 4-monooxygenase (Photuris pensylvanica), Q27757. Kinase-Glo luciferase, ATP luminescence, 8 min. Potency, µM (top dose mostly 38.3 µM), for inactives: at the top dose activity change, negative = inhibition, actives largely listed as inhibitors. hit rate 0.28% among 200,000; note: % is set by controls: 0 for no effect and ±100 for the full control effect; nearly all actives have a fitted effect of over 60% in size
#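 Kinase-Glo luciferase light output from ATP and luciferin was measured with 10 uM ATP, within the enzyme's linear range. Buffer: 50 mM imidazole pH 7.2, 50 mM KCl, 7 mM MgCl2, 0.01% Tween 20, 0.05% BSA; luminescence read after 8 min at ambient temperature.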
# Starred values were filed as active, the others as inactive; ? = inconclusive; nt = not tested or not shown; [ ] = dose if it differs, or a comment. The list is not random: actives were taken first. Their share in the collection is about 7.4%. Calls come from the whole dose curve; as a rule, active = well fitted curve in the direction sought with a large enough effect; inconclusive = small, poorly fitted or top-dose-only effect, or another doubt; inactive = no such curve, though single readings can be large; an effect the other way counts as inactive or inconclusive. Potency is the fitted concentration of half-maximal effect.
SMILES,Rab9 promoter act,NPC1 promoter act,FLuc modulator,SMN2 splice up,ELG1 genotoxic,KinaseGlo FLuc
Cc1cc(C)c(S(=O)(=O)N2CCC(N3CCN(Cc4ccc(F)cc4)C(=O)C3=O)CC2)c(C)c1,nt,nt,0%,nt,nt,nt
COc1ccc(/C=C2\CCC(C3CCCC3)C2=O)cc1Cn1nc(C)cc1C (stereo not given),0%,-3%,?,-26%,2%,-3%
N#C/C(=C(/O)c1ccc(F)cc1)c1nc2ccccc2s1,2.5µM*,2.5µM*,9.5µM*,-35%,-2%,-4%
CCOc1ccc(OCC)c(NC(=O)CCc2nc3cccnc3n2-c2ccccc2)c1,nt,nt,6%,-18%,nt,nt
Cc1ccc(COc2cccc3cc(-c4noc(-c5ccc(C)cc5)n4)c(=O)oc23)cc1,nt,nt,0%,8%,nt,nt
COc1cc2nc(NC(=O)c3ccco3)sc(=O)c2cc1OC,-8%,-16%,-8%,nt,-7%,nt
O=C(CSc1nc2ccccc2c(=O)n1NC(=O)Cc1ccccc1)NCc1ccccc1,0%,2%,2%,-18%,-6%,-1%
Cc1cc(C(=O)Nc2cccc(/C=C/C(=O)O)c2)c(C)o1,5%,2%,13µM*,8%,1%,-13%
NC(=O)c1c(NC(=O)c2cccnc2Cl)sc2c1CCCC2,0%,-2%,19µM*,3%,8%,-4%
COc1ccc(/C=C2\CCn3c2nc2cc(C(=O)O)ccc2c3=O)cc1OC,-34%,-3%,-4%,nt,1%,nt
CC1(C)CC(=O)c2cnc(NC3CC3)nc2C1,0%,-3%,3%,-5%,0%,2%
CCCC(=O)OCC(=O)Nc1ccc(N=Nc2ccccc2)cc1,3.5µM*,2.2µM*,9.5µM*,16µM*,21µM*,-1%
Cc1ccc(CCNC(=O)Cn2ncc3c(=O)oc4ccccc4c32)cc1,nt,nt,-7%,8%,nt,nt
Cc1nc(SCC(=O)N2CC(=O)Nc3ccccc32)nc(C)c1C,1%,-2%,-4%,6%,3%,2%
CCn1c(SCC(=O)Nc2ccc3c(c2)oc2ccccc23)nnc1-c1ccc(N)cc1,4%,-5%,2.7µM*,-13%,-9%,16%
Cc1ccc(Nc2cccccc2=O)cc1,3.5µM*,?,15µM*,nt,?,nt
C/C(=N\OC(=O)c1cccc(C(F)(F)F)c1)c1sc(-c2ccccc2)nc1C,4µM*,3.5µM*,5%,25µM*,3%,5%
C/C(=C\C(=O)c1ccccc1)Nc1ccc(O)cc1,3.5µM*,2.5µM*,4.8µM*,nt,6.5µM*,21%
CCCCNC(=O)c1cc(-c2ccc(OC)c(OC)c2)on1,16%,14%,-11%,-2%,12%,1%
CCOC(=O)c1sc2nc3c(cc2c1N)COC(C)(C)C3,2.5µM*,2.8µM*,6.7µM*,11µM*,?,-1%
CCOC(=O)c1c(C)[nH]c(CCC(=O)NCCCN2CCN(c3ccccc3F)CC2)c1C,nt,nt,1%,nt,nt,nt
COc1cccc(OC)c1C(=O)Nc1nc(COc2ccccc2)cs1,-1%,3%,?,-18%,-8%,-1%
COc1cccc(Nc2ncc3nc(CCc4ccccc4)c(=O)n(C4CC4)c3n2)c1,nt,nt,nt,-4%,nt,-3%
CC1CCN(C(=O)Cn2nnc(-c3cccs3)n2)CC1,2.2µM*,3.5µM*,?,nt,?,4%
CCOc1ccccc1CNC(=O)c1cc(-c2ccc(Cl)s2)nc2ccccc12,nt,nt,-9%,9%,nt,nt
SMILES,Rab9 promoter act,NPC1 promoter act,FLuc modulator,SMN2 splice up,ELG1 genotoxic,KinaseGlo FLuc
CC(=O)Nc1sc(N/N=C\c2ccc(O)cc2)nc1-c1cccs1,22%,11%,12µM*,nt,?,nt
c1ccc(CNc2ccnc(-c3ccoc3)n2)cc1,nt,nt,nt,-3%,nt,-3%
CCc1ccc(CN(Cc2cn[nH]c2-c2ccc(OC)cc2)C(=O)Nc2ccc(C)c(F)c2)cc1,nt,nt,3%,nt,nt,nt
O=C(Nc1nc2c(s1)CCCC2)c1cccnc1,?,2.5µM*,12µM*,nt,2.1µM*,?
COc1ccc2c(c1)CC/C(=C\C=C\c1ccccc1OC)C2=O,?,?,2.1µM*,11µM*,9%,-18%
O=C(Nc1ccc(F)cc1)N1CCCCCC1,8%,13%,-19%,nt,17%,nt
Cc1cc(C(=O)COC(=O)C2=COCCO2)c(C)n1-c1cccc(F)c1,0.56µM*,1.4µM*,1.9µM*,nt,?,nt
O=C(CSC1=NCCS1)Nc1ccc2ccccc2c1,18%,18%,17µM*,nt,3%,1%
COc1ccc(C(=O)Nc2nc(CC(=O)NCCc3ccccc3OC)cs2)cc1,5%,-6%,2.7µM*,nt,-6%,nt
O=C(OCC(=O)N1CCc2ccccc21)c1ccccc1[N+](=O)[O-],0.63µM*,0.79µM*,0.15µM*,nt,?,nt
CNc1ccccc1C(=O)N1CCc2c([nH]c3ccccc23)C1=O,nt,nt,nt,-1%,nt,-4%
CC1=CC2C(C)(C)CC(=O)C[C@]2(C)CC1COc1ccc2c(c1)CC(=O)C=C2 (stereo not given in full),nt,nt,nt,2%,nt,1%
COc1ccc(C(=O)Nc2ccc3c(c2)nc2n3CCSC2)cc1,?,2.8µM*,7.6µM*,10%,?,-14%
CN(C)C(=O)c1cn(-c2ccccc2)nc1-c1cccs1,3%,1%,?,4%,4%,-1%
O=c1c2c3c(sc2nc2n1CCCCC2)CCCCC3,3.5µM*,3.5µM*,13µM*,11µM*,?,-3%
Cc1cccc(/C=N/NC(=O)C[n+]2ccccc2)c1,1%,-2%,3%,nt,1%,nt
Cc1cccc(/C=N/NC(=O)c2cc(-c3cccnc3)nc3ccccc23)c1,-1%,-7%,-3%,15%,-4%,-2%
COc1ccccc1NC(=O)CSC1=Nc2ccccc2C2=NC(CCC(=O)NCc3cccs3)C(=O)N12 (stereo not given),nt,nt,5%,nt,nt,nt
O=c1[nH]c(CSc2ccccn2)nc2ccccc12,2.8µM*,2.5µM*,13µM*,11µM*,?,-18%
O=c1c2ccccc2nnn1CSc1nc2ccccc2[nH]1,2.8µM*,3.5µM*,15µM*,25µM*,?,-2%
CCNC(=O)CN(CCc1ccccc1)S(=O)(=O)c1ccc(OC)cc1,3%,1%,-1%,-17%,-1%,-2%
CCOC(=O)N1CCN(C(=O)CSc2nc(-c3cccc(C)c3)ns2)CC1,-7%,-1%,17µM*,0%,0%,-4%

# Source: PubChem (National Center for Advancing Translational Sciences (NCATS))
